Experimental data taken from PubChem BioAssay AID1159580 (chemical genetic matrix, 2015).
About 2,000 (36%) of roughly 5,500 compounds were called active. Another 18% or so got no clear call; they are omitted. Rule as the data show it: active = normalized growth mostly below about 0.91 (no sharp cut-off); inconclusive = no clear call, values can overlap the other calls; inactive = mostly above about 0.92. This is one part of the list.

Experiment: chemical genetic growth profiling, strain panel (AID 1159580);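 also: tested at 20 µM; growth read once vehicle control cultures reached saturation at 30 °C; 1 = growth at the plate median or of vehicle wells; lower values mean less growth of the strain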
Conditions: growth OD
[1] = S. cerevisiae deletion strains, locus YAL013W, strain DEP1, active compounds read low
[2] = S. cerevisiae deletion strains, locus YBR229C, strain ROT2, active compounds read low
[3] = S. cerevisiae deletion strains, locus YDL101C, strain DUN1, active compounds read low
[4] = S. cerevisiae deletion strains, locus YDR150W, strain NUM1, active compounds read low
[5] = S. cerevisiae deletion strains, locus YEL061C, strain CIN8, active compounds read low
[6] = S. cerevisiae deletion strains, locus YGR078C, strain PAC10, active compounds read low
[7] = S. cerevisiae deletion strains, locus YHR030C, strain SLT2, active compounds read low
[8] = S. cerevisiae deletion strains, locus YHR087W, strain rtc3, active compounds read low
[9] = S. cerevisiae deletion strains, locus YJR043C, strain POL32, active compounds read low
[10] = S. cerevisiae deletion strains, locus YJR075W, strain HOC1, active compounds read low
[11] = S. cerevisiae deletion strains, locus YKL190W, strain CNB1, active compounds read low
[12] = S. cerevisiae deletion strains, locus YLR039C, strain RIC1, active compounds read low
[13] = S. cerevisiae deletion strains, locus YLR058C, strain SHM2 (second series), active compounds read low
[14] = S. cerevisiae deletion strains, locus YLR085C, strain ARP6, active compounds read low
[15] = S. cerevisiae deletion strains, locus YLR262C, strain YPT6, active compounds read low
[16] = S. cerevisiae deletion strains, locus YML094W, strain GIM5, active compounds read low
[17] = S. cerevisiae deletion strains, locus YMR219W, strain ESC1, active compounds read low
[18] = S. cerevisiae deletion strains, locus YMR263W, strain SAP30, active compounds read low
[19] = S. cerevisiae deletion strains, locus YNL153C, strain GIM3, active compounds read low
[20] = S. cerevisiae deletion strains, locus YNL298W, strain CLA4 (second series), active compounds read low
[21] = S. cerevisiae deletion strains, locus YNL322C, strain KRE1, active compounds read low
[22] = S. cerevisiae deletion strains, locus YNR030W, strain Alg12, active compounds read low
[23] = S. cerevisiae deletion strains, locus YPL055C, strain LGE1, active compounds read low
[24] = S. cerevisiae deletion strains, locus YPL241C, strain CIN2, active compounds read low
[25] = S. cerevisiae deletion strains, locus YPR135W, strain CTF4, active compounds read low
[26] = S. cerevisiae strains, strain wild type, active compounds read low

Measured: normalized growth

CC12NC(=O)NC1(C)NC(=O)N2 (stereo not drawn)
inactive: [1] 1.04 | [2] 1.01 | S. cerevisiae deletion strains, locus YCL061C, strain MRC1, active compounds read low 1 | [3] 1.01 | S. cerevisiae deletion strains, locus YDL134C, strain PPH21, active compounds read low 1.02 | [4] 0.997 | [5] 1.03 | [6] 1.02 | S. cerevisiae deletion strains, locus YGR229C, strain SMI1, active compounds read low 1.01 | [7] 1.07 | [8] 1.01 | [9] 1.01 | [10] 1.02 | [11] 1.03 | [12] 1.06 | [13] 1.02 | [14] 1.05 | [15] 1.04 | [16] 1.04 | [17] 1.01 | [18] 1.01 | S. cerevisiae deletion strains, locus YMR307W, strain GAS1, active compounds read low 1.11 | [19] 1 | [20] 1.05 | [21] 1.01 | [22] 1.02 | S. cerevisiae deletion strains, locus YOL006C, strain TOP1, active compounds read low 1.09 | [23] 1.04 | [24] 1.05 | [25] 1.02 | [26] 1.01

ClC1=C(C=Nc2ccc(Cl)cc2)CSc2ccc(Cl)cc21
active: [7] 0.74 | S. cerevisiae deletion strains, locus YLR113W, strain HOG1, active compounds read low 0.808 | S. cerevisiae deletion strains, locus YPL256C, strain CLN2, active compounds read low 0.843
inactive: S. cerevisiae deletion strains, locus YAR019C, strain CDC15, active compounds read low 0.941 | S. cerevisiae deletion strains, locus YBL105C, strain PKC1, active compounds read low 0.926 | S. cerevisiae deletion strains, locus YBR135W, strain CKS1, active compounds read low 0.939 | S. cerevisiae deletion strains, locus YBR136W, strain MEC1, active compounds read low 0.926 | S. cerevisiae deletion strains, locus YBR160W, strain CDC28, active compounds read low 0.937 | S. cerevisiae deletion strains, locus YDL017W, strain CDC7, active compounds read low 0.933 | S. cerevisiae deletion strains, locus YDL028C, strain MPS1, active compounds read low 0.912 | [3] 0.945 | S. cerevisiae deletion strains, locus YDL108W, strain KIN28, active compounds read low 0.923 | S. cerevisiae deletion strains, locus YDL132W, strain cdc53, active compounds read low 0.936 | S. cerevisiae deletion strains, locus YDL214C, strain PRR2, active compounds read low 0.896 | S. cerevisiae deletion strains, locus YDR052C, strain DBF4, active compounds read low 0.943 | S. cerevisiae deletion strains, locus YDR054C, strain cdc34, active compounds read low 0.919 | S. cerevisiae deletion strains, locus YDR226W, strain ADK1, active compounds read low 0.914 | S. cerevisiae deletion strains, locus YDR477W, strain SNF1, active compounds read low 0.879 | S. cerevisiae deletion strains, locus YER123W, strain YCK3, active compounds read low 0.83 | S. cerevisiae deletion strains, locus YER133W, strain GLC7, active compounds read low 0.891 | S. cerevisiae deletion strains, locus YFL009W, strain cdc4, active compounds read low 0.924 | S. cerevisiae deletion strains, locus YFL029C, strain CAK1, active compounds read low 0.928 | S. cerevisiae deletion strains, locus YFR003C, strain YPI1, active compounds read low 0.94 | S. cerevisiae deletion strains, locus YFR019W, strain FAB1, active compounds read low 0.909 | S. cerevisiae deletion strains, locus YFR028C, strain CDC14, active compounds read low 0.935 | S. cerevisiae deletion strains, locus YGR040W, strain KSS1, active compounds read low 0.866 | S. cerevisiae deletion strains, locus YGR052W, strain FMP48, active compounds read low 0.905 | S. cerevisiae deletion strains, locus YGR092W, strain DBF2, active compounds read low 0.796 | S. cerevisiae deletion strains, locus YHR079C, strain IRE1, active compounds read low 0.862 | S. cerevisiae deletion strains, locus YHR082C, strain KSP1, active compounds read low 0.816 | S. cerevisiae deletion strains, locus YHR205W, strain SCH9, active compounds read low 0.812 | S. cerevisiae deletion strains, locus YIL147C, strain SLN1, active compounds read low 0.926 | S. cerevisiae deletion strains, locus YJL095W, strain BCK1, active compounds read low 0.881 | S. cerevisiae deletion strains, locus YJL128C, strain PBS2, active compounds read low 0.903 | S. cerevisiae deletion strains, locus YJL157C, strain FAR1, active compounds read low 0.886 | S. cerevisiae deletion strains, locus YJR016C, strain ILV3, active compounds read low 0.936 | S. cerevisiae deletion strains, locus YJR066W, strain TOR1 (second series), active compounds read low 0.91 | S. cerevisiae deletion strains, locus YJR066W, strain TOR1, active compounds read low 0.815 | S. cerevisiae deletion strains, locus YKL048C, strain ELM1, active compounds read low 0.941 | S. cerevisiae deletion strains, locus YKL067W, strain YNK1, active compounds read low 0.902 | S. cerevisiae deletion strains, locus YKL101W, strain HSL1, active compounds read low 0.893 | S. cerevisiae deletion strains, locus YKL193C, strain SDS22, active compounds read low 0.932 | S. cerevisiae deletion strains, locus YKL203C, strain TOR2, active compounds read low 0.884 | S. cerevisiae deletion strains, locus YLR133W, strain CKI1, active compounds read low 0.869 | S. cerevisiae deletion strains, locus YLR403W, strain SFP1, active compounds read low 0.836 | S. cerevisiae deletion strains, locus YML070W, strain DAK1, active compounds read low 0.89 | S. cerevisiae deletion strains, locus YMR001C, strain CDC5, active compounds read low 0.927 | S. cerevisiae deletion strains, locus YMR205C, strain PFK2 (second series), active compounds read low 0.904 | S. cerevisiae deletion strains, locus YMR277W, strain FCP1, active compounds read low 0.933 | S. cerevisiae deletion strains, locus YNL006W, strain LST8, active compounds read low 0.928 | S. cerevisiae deletion strains, locus YNL020C, strain ARK1, active compounds read low 0.883 | S. cerevisiae deletion strains, locus YNL161W, strain CBK1, active compounds read low 0.929 | S. cerevisiae deletion strains, locus YNL183C, strain NPR1, active compounds read low 0.841 | S. cerevisiae deletion strains, locus YNL207W, strain RIO2, active compounds read low 0.926 | S. cerevisiae deletion strains, locus YNL222W, strain SSU72, active compounds read low 0.947 | S. cerevisiae deletion strains, locus YNL307C, strain MCK1 (second series), active compounds read low 0.861 | S. cerevisiae deletion strains, locus YOL078W, strain AVO1, active compounds read low 0.937 | S. cerevisiae deletion strains, locus YOL136C, strain PFK27, active compounds read low 0.886 | S. cerevisiae deletion strains, locus YOR061W, strain CKA2, active compounds read low 0.843 | S. cerevisiae deletion strains, locus YOR119C, strain RIO1, active compounds read low 0.848 | S. cerevisiae deletion strains, locus YOR231W, strain MKK1, active compounds read low 0.924 | S. cerevisiae deletion strains, locus YOR329C, strain SCD5, active compounds read low 0.93 | S. cerevisiae deletion strains, locus YPL031C, strain PHO85, active compounds read low 0.87 | S. cerevisiae deletion strains, locus YPL153C, strain RAD53, active compounds read low 0.904 | S. cerevisiae deletion strains, locus YPL204W, strain HRR25, active compounds read low 0.893 | S. cerevisiae deletion strains, locus YPL209C, strain IPL1, active compounds read low 0.932 | S. cerevisiae deletion strains, locus YPR025C, strain CCL1, active compounds read low 0.935 | S. cerevisiae deletion strains, locus YPR106W, strain ISR1, active compounds read low 0.922 | S. cerevisiae deletion strains, locus YPR111W, strain DBF20, active compounds read low 0.923 | S. cerevisiae deletion strains, strain NNK1, active compounds read low 0.923 | S. cerevisiae deletion strains, strain TSCII, active compounds read low 0.93

O=C(c1ccc(-c2ccccc2)cc1)c1cc2cc([N+](=O)[O-])ccc2o1
inactive: [1] 1 | [2] 0.993 | [3] 1.02 | [4] 0.99 | [5] 1.01 | [6] 1.01 | [7] 1.01 | [8] 1.01 | [9] 0.997 | [10] 1.03 | [11] 0.993 | [12] 0.986 | [13] 0.993 | [14] 1 | [15] 0.981 | [16] 1.07 | [17] 1 | [18] 1.04 | [19] 1.01 | [20] 0.996 | [21] 1.01 | [22] 1 | [23] 1.01 | [24] 1.07 | [25] 1.12 | [26] 0.987
